Screen size: about 310,000 compounds; about 14,000 (4.5%) showed an effect of 50% or more. The effect is printed as a negative number. The entries come from a sample that favours strong results as a whole.
Molecular target: human ether-à-go-go-related gene (hERG) potassium channel (human, UniProt Q12809)
Test: primary screen, population patch clamp on CHO cells stably expressing hERG; higher = less effect of the substance
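Note: peak tail current of the secondary pulse compared with the same well before compound.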

Sequence of human ether-à-go-go-related gene (hERG) potassium channel (Q12809 whole entry, looked up): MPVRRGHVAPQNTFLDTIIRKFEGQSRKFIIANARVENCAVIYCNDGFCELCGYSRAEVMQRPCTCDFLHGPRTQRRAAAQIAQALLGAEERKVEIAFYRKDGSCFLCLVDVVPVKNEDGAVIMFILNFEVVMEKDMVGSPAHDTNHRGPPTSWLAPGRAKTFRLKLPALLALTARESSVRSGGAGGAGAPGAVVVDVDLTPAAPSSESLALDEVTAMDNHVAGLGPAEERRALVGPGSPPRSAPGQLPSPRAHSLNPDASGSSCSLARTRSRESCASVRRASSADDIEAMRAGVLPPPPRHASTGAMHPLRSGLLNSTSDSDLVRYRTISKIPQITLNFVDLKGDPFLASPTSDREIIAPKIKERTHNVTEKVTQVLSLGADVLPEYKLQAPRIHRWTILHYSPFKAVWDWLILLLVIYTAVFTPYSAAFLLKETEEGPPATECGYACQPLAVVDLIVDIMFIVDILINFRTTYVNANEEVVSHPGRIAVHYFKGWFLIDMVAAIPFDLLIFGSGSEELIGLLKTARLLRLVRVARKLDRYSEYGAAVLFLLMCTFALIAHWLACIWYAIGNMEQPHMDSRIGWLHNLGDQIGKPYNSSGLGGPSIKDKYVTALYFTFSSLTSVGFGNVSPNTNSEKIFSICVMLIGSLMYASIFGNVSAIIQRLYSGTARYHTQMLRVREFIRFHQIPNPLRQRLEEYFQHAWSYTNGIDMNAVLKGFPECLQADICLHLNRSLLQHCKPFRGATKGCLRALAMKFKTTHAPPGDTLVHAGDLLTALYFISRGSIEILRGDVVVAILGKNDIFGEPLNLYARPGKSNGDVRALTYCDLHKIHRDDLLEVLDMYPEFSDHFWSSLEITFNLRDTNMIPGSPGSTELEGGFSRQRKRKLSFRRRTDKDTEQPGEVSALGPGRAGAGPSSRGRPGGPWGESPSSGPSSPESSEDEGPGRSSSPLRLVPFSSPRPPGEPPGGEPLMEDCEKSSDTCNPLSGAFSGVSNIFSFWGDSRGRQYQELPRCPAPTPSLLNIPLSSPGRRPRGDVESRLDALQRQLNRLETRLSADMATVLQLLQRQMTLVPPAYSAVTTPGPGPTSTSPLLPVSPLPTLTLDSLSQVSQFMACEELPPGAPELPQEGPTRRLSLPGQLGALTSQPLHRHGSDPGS

SMILES	hERG current change (%, negative = inhibition) at 10uM [%]
CCCCC(C(=O)NC(=O)NCc1ccccc1)N1C(=O)c2ccccc2C1=O (centres unmarked)	11
CCOc1cccc2sc(N(CCCN(C)C)C(=O)c3ccc(S(=O)(=O)N4CCCCCC4)cc3)nc12.Cl	7.67
O=C(c1ccc(C(F)(F)F)cc1)N1CCN(c2ccc(N3CCOCC3)nn2)CC1	-67.9
CN(C)CCN(Cc1ccccc1)c1ccccn1.Cl	-48.6
CN1/C(=C\C(=S)NC(=O)c2ccccc2Cl)C(C)(C)c2ccccc21	23.6
CC1CC(C)(C)NC(=S)N1CCC(=O)Nc1ccc2c(c1)OCCO2 (centres unmarked)	18.3
O=C1C2=C(SCCS2)C(=O)N1CCCO	4.66
Cc1ccc(OC(=S)Nc2ccccc2)c(C)c1	6.7
O=C(NCCS(=O)(=O)N1CCc2ccccc2C1)c1ccccc1	-23
Cc1ccc(CNS(=O)(=O)c2cc(F)ccc2CN2C(=O)c3cccnc3C2=O)o1	-9.97
Cc1nnc(SCC(=O)N/N=C/c2ccc(-c3ccc(C)c(Cl)c3)o2)s1	-1.51
O=[N+]([O-])c1cccc(-n2nncc2-c2ccccc2)c1	-1.23
CC(=O)N1CCN(c2ccc(C(N)=O)cc2[N+](=O)[O-])CC1	8.73
CC(C#N)Sc1nnc(-c2ccccc2F)n1C1CC1 (centres unmarked)	18.2
COc1cc(C(=O)N2CCC(O)(c3ccccc3)CC2)cc(OC)c1OC	14.7
COC(C/C=C\C(=O)[C@H](C)OCc1ccccc1)OC	9.66
CCOC(=O)CN1CC23C=CC(O2)C(C(=O)Nc2cc(OC)ccc2OC)C3C1=O (centres unmarked)	-3.04
CCOc1ccc(CN2CCN(C(=O)c3cccc(F)c3)CC2)cc1.O=C(O)C(=O)O	-62
CN1CCN(CP(=O)(N2CCOCC2)N2CCOCC2)CC1	1.13
C[C@@H](CSc1ccc(Br)cc1)CN1CC[C@H](O)CCC1=O	-12
COc1cccc(NC(=O)COc2c(F)c(F)c(C(F)(F)F)c(F)c2F)c1	8.02
CCCCCc1n[nH]c2c1CCCC2	15.6
CSCCC(NC(=O)COc1ccccc1)C(=O)Nc1ccc(C)cc1 (centres unmarked)	-3.07

SMILES	hERG current change (%, negative = inhibition) at 10uM [%]
Cc1ccc(C(=O)N/C(=C/c2ccc(Cl)cc2)C(=O)N2CCOCC2)cc1	-32.6
O=C(Nc1ccc2ccccc2c1)c1ccc(Cl)cc1Cl	31
Cc1cccc2nc(CSc3ccc(Cl)cc3)cn12	-74.3
CCOC(=O)c1nc(C)nc(Sc2n[nH]c(-c3cc(Cl)cc(Cl)c3)n2)c1C	4.12
CCOc1ccc(C(=O)NCc2cccnc2)cc1[N+](=O)[O-]	-76
CC(Oc1coc(CN2CCN(C(=O)c3ccco3)CC2)cc1=O)c1ccccc1 (centres unmarked)	11.5
Cc1cccc(N2CCN(C(=O)c3ccccc3SCC(=O)N3CCCC3)CC2)c1C	-34.7
CC(C)c1ccc(/C=N/NC(=O)c2nnn(-c3nonc3N)c2CN2CCOCC2)cc1	-56.6
C=CCOc1ccccc1CN1CCC(C(=O)Nc2cccc(-c3ccn[nH]3)c2)CC1	-33.9
CCc1ccc(Nc2n[n+](-c3ccccc3)c(-c3ccc(OCc4ccccc4)cc3)s2)cc1.[Cl-]	-45.2
CC(C(=O)Nc1ccc(Br)cc1C(=O)c1ccccc1)N1CCCCC1 (centres unmarked)	-24.8
O=C(CCSc1ccc(F)cc1)Nc1ccc(-n2cnnn2)cc1	-26.4
CCN(C(=O)CSc1ccc2c(c1)OCCO2)C1CCS(=O)(=O)C1 (centres unmarked)	9.65
CC(C)(C)NCC(O)COCc1ccc(Cl)cc1.Cl (centres unmarked)	-24.6
Cc1ccc(S(=O)(=O)N2CCCC(C(=O)NC3CCCC3)C2)cc1Cl (centres unmarked)	17.8
O=C(NCCCN1CCCC1=O)Nc1ccc(F)c(Cl)c1	-1.92
NC(=O)N1N=C2/C(=C/c3ccccc3)CCCC2C1c1ccccc1 (centres unmarked)	-17.1
Cc1cc(C)cc(-n2ncc3c2CCCC3NC(=O)c2cc(C)[nH]n2)c1 (centres unmarked)	-67.5
O=C(Nc1ccnn1C1CCN(Cc2ccccc2F)CC1)C1CCCC1	-45.4
Cl.O=C(CCN1CCC(c2ccccc2)C1)c1ccccc1 (centres unmarked)	-35.8
COc1ccc2cc3cc(C(=O)NCCN4CCc5ccccc5C4)oc3nc2c1	-63.3
COc1ccc(/C=C(\NC(=O)c2ccc([N+](=O)[O-])cc2)C(=O)N2CCOCC2)cc1	-75
Cc1ccc(S(=O)(=O)N2CCN(c3ccccc3)CC2)cc1C	6.82

SMILES	hERG current change (%, negative = inhibition) at 10uM [%]
CC(=O)Nc1ccc(NC(=O)c2cc(S(=O)(=O)N3CCCCC3)ccc2C)cc1	5.45
CN(C)CCOc1ncnc2c1oc1ccccc12	-13.5
CCCc1cc(=O)n2nc(N3CCC(C(=O)NCc4ccc(C)o4)CC3)sc2n1	-61.6
Cc1cc(Cl)c(OCCCn2cncn2)c(Br)c1	-14.1
O=C(CCCc1ccccc1)c1ccccc1	18.5
O=C(Cc1ccc(F)cc1)N/N=C/c1ccncc1	-8.56
CCOC(=O)CSC1=NC(=O)/C(=C\c2ccc(OC(C)=O)cc2)S1	13.1
CC1CC(C)CN(CCOc2ccc(Cl)cc2Cl)C1.O=C(O)C(=O)O (centres unmarked)	-67.3
COc1ccc(OCC(=O)N2CCN(c3cccc(C(F)(F)F)c3)CC2)cc1	-42.6
CCCCCOc1ccc(CSC2=NCCN2)cc1[N+](=O)[O-]	-80.2
Br.COCCn1c(-c2ccccc2)csc1=Nc1cccnc1	-68.3
CC(C)(C)n1cnc2cc(NCc3cccs3)ccc21	-28.2
CCOC(=O)CSc1nnc(-c2ccco2)n1-c1ccccc1	-27.6
O=S(=O)(c1cccc2cccnc12)N1CCN(Cc2ccccc2)CC1	-0.188
CCN1/C(=C\C=C(C(C)=O)C(C)=O)Sc2ccccc21	-2.64
COC(CNC(=O)c1cccc2c1C(=O)N(Cc1cccnc1)C2)OC	-15.3
CC(=O)NC(CC(=O)Nc1nccs1)c1ccccc1.O=C(O)C(=O)O (centres unmarked)	1.49
Cc1ccc(C(C)(C)C)cc1S(=O)(=O)Nc1ncnc2sccc12	12.2
COc1ccc(NC(=O)NCCN2CCc3ccccc3C2)cc1	-34.6
CSCCC(NC(=O)c1ccccc1)C(=O)N(C)CC(=O)Nc1ccc(N2CCOCC2)cc1 (centres unmarked)	5.72
COc1cc(C(=O)Nc2ncccc2C)ccc1OCC(=O)N1CCOCC1	-4.78
CCCCNC(=S)NNC(=O)c1ccc2c(c1)OCO2	5.46
COc1ccc(/C(C)=N/Nc2ccc(F)cc2F)c(O)c1	6.58

SMILES	hERG current change (%, negative = inhibition) at 10uM [%]
Nc1nc(NCCCN2CCOCC2)nc(Nc2ccccc2)c1[N+](=O)[O-]	-36.5
COc1ccc(Cl)cc1NC(=O)C(C)N1CCN(c2ccccn2)CC1 (centres unmarked)	-18.3
CCOC(=O)c1nn(-c2ccc(C)cc2)c(=O)cc1OCC(=O)Nc1cc(C)ccc1OC	-2.12
CCCC[n+]1ccc(-c2nc3ccc([N+](=O)[O-])cc3[nH]2)cc1	-59.5
O=C(O)C1=CC[C@@H](c2ccc(Cl)cc2)N(S(=O)(=O)c2ccc(Cl)cc2)[C@H]1c1ccc(F)cc1	4.97
OCc1csc(=Nc2ccccc2)n1-c1ccccc1	0.29
CC(C)CCOP(=O)(c1ccc(N(C)C)cc1)C(O)c1ccc(C(C)C)cc1 (centres unmarked)	11.7
Cc1ccc(S(=O)(=O)NCCC(=O)N2CCCCCC2)cc1	1.86
CCN(CC(=O)NCc1ccc(Cl)cc1)CC(=O)NC1(C#N)CCCC1	-19.2
Cc1ccccc1Cn1c(C(C)O)nc2ccccc21 (centres unmarked)	4.7
CC(=O)Nc1ccc(NS(=O)(=O)c2ccccc2)cc1	17.1
CN(C)CCCN(C(=O)C1COc2ccccc2O1)c1nc2ccc(F)cc2s1.Cl (centres unmarked)	-75.4
O=C(/C=C/c1ccc([N+](=O)[O-])cc1)Nc1cccnc1	-62.7
COc1cccc2c(Cl)c(CCCl)c(C)nc12	10.2
COCCN(CCOC)S(=O)(=O)c1ccc(C(=O)Nc2nc(C)c(C(C)=O)s2)cc1	13
CCOCCCNC(=O)c1cc(C)nn1-c1ccccc1	11
N#Cc1ccccc1NC(=O)CN1CCN(Cc2ccccc2)CC1	-60.1
CCNC(=S)N1CCN(c2ccc([N+](=O)[O-])cc2)CC1	-64.5
COc1ccc(CNC(=O)c2cccnc2Sc2ccc(C)c(C)c2)cc1	3.63
Brc1ccc(-c2cnc(-c3cccs3)o2)cc1	-3

— publication PMC4336329 (PLoS ONE, 2015)
